# Rows were chosen to be rich in hits. Some 2.9% of all compounds tested hit in one or more screens of this group.
# DRD3 agonist = agonists of human D3 dopamine receptor. P35462. D3R DiscoveRx beta-arrestin cells, luminescence, 90 min. max activation, %. 410,000 tested, 0.58% active; in the data active means max activation above about 30%; further: 0% is about no effect
#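 Agonist-mode cell screen: cells plated at 1500/well and incubated overnight at 37 °C, then exposed to library compounds for 90 min at 37 °C. Detection reagent was added for 30–60 min at room temperature, and luminescence was read.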
# Rango release inh = inhibition of RanGTP-driven Rango-importin beta dissociation | Biochemical FRET Rango-importin beta, RanGTP-induced dissociation | Potency, µM (titrated, usually from 46.1 µM), for inactives: at the highest dose activity change, negative = inhibition | 340,000 tested, 0.071% active | AID 540253; further: potency means the concentration at half of the fitted maximal effect; % of control where 0% means no effect; nearly all actives have a fitted effect of over 45% in size
#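 Compounds sat 5 min at room temperature with 0.1 uM Rango biosensor plus 0.25 uM importin beta, then FRET pre-read. RanGTP-RCC1 (0.6 uM Ran, 2mM GTP, 0.2 uM RCC1) added for 45 min, and the CFP/YFP post-read measured blocked complex dissociation.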
# D3 antag = antagonists of human D3 dopamine receptor. AID 652054. 360,000 tested, 2.5% active. P35462. D3R cells, DiscoveRx beta-arrestin luminescence, antagonist mode; stronger effect = lower value. max response, negative = inhibition, %; in the data active means max response below about -50%; inconclusive means no clear call, values can overlap the other calls; further: on the % scale 0 is the no-effect control and ±100 the full control effect
#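 Cells expressing the human receptor were seeded at 1500 cells/well, incubated overnight at 37 degrees C in 5% CO2, then exposed to library compounds with dopamine controls for 90 minutes at 37 degrees C before luminescent detection.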
# Mm-Cpn inhibitor = inhibitors of Methanococcus maripaludis chaperonin TRiC (MmCpn); purified Mm-Cpn ATPase, ADP Transcreener TR-FRET; AID 504842; Potency, µM (top dose mostly 76.9 µM), inactives show at the top dose activity, negative = inhibition, most hits filed as inhibitors; 330,000 tested, 0.031% active; active means well fitted inhibition curve with a large enough effect; inconclusive means small, poorly fitted or top-dose-only effect; further: potency means the concentration at half of the fitted maximal effect; on the % scale 0 is the no-effect control and ±100 the full control effect; nearly all actives have a fitted effect of over 80% in size
#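 Compound-treated chaperonin, 25 nM final, turns over 10 uM ATP at 37°C for 30 min following a 10 min preincubation; ADP generated competes with ADP-d2 for Eu-cryptate antibody, lowering FRET.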
# Rango complex inh = inhibitors of Rango-importin beta complex formation | Rango CFP/YFP FRET sensor + importin beta, 45 min | Potency, µM (top dose mostly 92.2 µM), inactives show top-dose inhibition of complex formation | 340,000 tested, 0.031% active | AID 540263;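 further: potency means the concentration at half of the fitted maximal effect; 0% = DMSO wells and 100% = buffer wells lacking importin beta; nearly all actives have a fitted effect of over 15% in size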
# Target sequence (Q14974 whole entry, looked up): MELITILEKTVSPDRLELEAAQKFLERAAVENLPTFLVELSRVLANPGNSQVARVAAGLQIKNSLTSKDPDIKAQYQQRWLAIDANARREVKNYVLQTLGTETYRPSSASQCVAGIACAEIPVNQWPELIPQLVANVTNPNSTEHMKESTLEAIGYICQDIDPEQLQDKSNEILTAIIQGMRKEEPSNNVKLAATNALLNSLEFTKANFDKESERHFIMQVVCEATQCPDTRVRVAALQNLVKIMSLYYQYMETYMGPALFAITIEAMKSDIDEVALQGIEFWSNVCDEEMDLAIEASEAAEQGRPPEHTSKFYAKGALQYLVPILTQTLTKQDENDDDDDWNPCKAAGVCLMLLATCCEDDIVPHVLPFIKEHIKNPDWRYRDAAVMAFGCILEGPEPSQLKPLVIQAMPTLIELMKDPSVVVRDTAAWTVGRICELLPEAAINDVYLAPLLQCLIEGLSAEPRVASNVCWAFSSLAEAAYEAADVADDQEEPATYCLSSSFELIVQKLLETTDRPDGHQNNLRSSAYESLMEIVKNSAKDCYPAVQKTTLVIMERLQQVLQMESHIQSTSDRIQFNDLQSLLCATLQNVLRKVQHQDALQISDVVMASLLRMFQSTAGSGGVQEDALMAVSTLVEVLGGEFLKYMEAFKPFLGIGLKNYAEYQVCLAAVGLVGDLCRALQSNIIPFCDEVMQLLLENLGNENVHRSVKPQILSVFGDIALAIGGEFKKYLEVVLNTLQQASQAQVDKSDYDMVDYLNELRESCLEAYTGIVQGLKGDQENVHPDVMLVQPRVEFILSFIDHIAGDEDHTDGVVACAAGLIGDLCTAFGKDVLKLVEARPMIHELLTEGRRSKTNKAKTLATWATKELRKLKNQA
#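 FRET biosensor (snurportin 1 IBB flanked by EYFP and cerulean), 50 nM, with compound 5 min, then 0.125 microM importin beta in PBS, 1 mM DTT, 0.02% Tween-20, 0.1% BSA. CFP/YFP ratio read after 45 min at room temperature; pre-read flags interference.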
# TSG101-PTAP inh = blocks PTAP/TSG101 interaction to inhibit HIV-1 budding | Q99816 | Fluorescence polarization, FITC-PTAP peptide / Tsg101 binding | Potency, µM (titrated, usually from 115 µM), for inactives: at the top dose activity change, negative = inhibition, hits mostly inhibitors | 340,000 tested, under 10 active; active means well fitted inhibition curve with a large enough effect in the main read-out, with a control signal flat, not every such curve was filed as active; inconclusive means small, poorly fitted or top-dose-only effect, or effect the other way, or a change in a side signal; inactive means no such curve, though single readings can be large or run the other way; further: potency means the concentration at half of the fitted maximal effect; % of control where 0% means no effect
#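 Fluorescence polarization binding of Tsg101 binding domain (10 uM final) to FITC-labeled PTAP peptide (50 nM final) in HEPES pH 7.5 buffer with NaCl, Tween 20, EDTA, TCEP. Compounds added before peptide; binding 20 min at RT.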
# An asterisk follows results filed as active; ? = inconclusive; / = no result shown; [ ] = dose if it differs, or a comment. Unless noted, the call rests on the fitted dose curve.
SMILES,DRD3 agonist,Rango release inh,D3 antag,Mm-Cpn inhibitor,Rango complex inh,TSG101-PTAP inh
Cc1ccc([N+](=O)[O-])cc1NC(=O)CCCOc1ccccc1,-1,-18%,-64*,3%,7%,-5%
Cc1ccc(C(=O)N2CCOCC2)cc1S(=O)(=O)N1CCOCC1,0,-1%,-2,0%,-4%,1%
Fc1ccc(-n2cc(CNCCc3ccccn3)c(-c3ccccc3Cl)n2)cc1,-39,12%,-86*,0%[15.4 µM],-2%,0%
Cn1cnc(S(=O)(=O)N2CCCC(C(=O)NCc3ccccc3Cl)C2)c1 (stereo unspecified),-5,/,/,/,/,/
CN1CCN(C(c2cccc(Cl)c2)c2ccccc2Cl)CC1 (stereo unspecified),-22,-18%,-81*,1%,0%,0%
COc1ccc(NC(=O)Cn2c(=O)n(C(C)C)c(=O)c3oc4ccccc4c32)cc1Cl,16,/,/,/,/,/
CCN(CCC(=O)Nc1cc(OC)cc(OC)c1)Cc1ccccc1,-7,-7%,-67*,0%,8%,-5%
COc1ccc(C(=O)C2CCCN(Cc3cc(Cl)ccc3O)C2)c(OC)c1 (stereo unspecified),-20,0%,-54*,2%,-14%,-6%
CN(Cc1ccc(Cl)c(Cl)c1)C(c1cc2ccccc2o1)c1nnnn1C(C)(C)C (stereo unspecified),3,/,4,/,/,/
CCOC(=O)CCc1c(C)nc(SCCCn2c(=O)[nH]c3ccccc32)c(C#N)c1C,13,?,4,-1%,0%,-1%
CCOc1cccc(C(=O)N(Cc2ccc(F)cc2)C2CCS(=O)(=O)C2)c1 (stereo unspecified),38*,0%,22,-2%,0%,3%
O=C(CN1CCOCC1)Nc1nc2ccc([N+](=O)[O-])cc2s1,-22,7%,-85*,-2%,-3%,-2%
CC(C)N1CC(C(=O)Nc2ccc(Cl)c(Cl)c2)CC1=O (stereo unspecified),72*,3%,-24,-3%,-1%,-4%
Cc1ccc(C)c(-n2sc3ccc(F)cc3c2=O)c1,-1,1%,-81*,-1%,0%,-1%
CC(=NNC(=S)N1CC2CCC(CC2)C1)c1cccc(C)n1,1,?,-73*,/,7%,0%
CCNc1cc2oc(=O)c(CN3CCOCC3)c(C)c2cc1C,-12,?,-67*,-9%,?,-3%
CN1CCN(C(=O)Nc2cccc(Cl)c2)c2cccnc21,1,/,/,/,/,/
CCCNc1ccc(S(=O)(=O)N(CC)CC)cn1,18,1%,14,2%,-2%,1%
Cc1ccc(S(=O)(=O)c2cn(CC(=O)Nc3ccc(F)cc3)c3cc4c(cc3c2=O)OCO4)cc1,0,/,/,/,/,/
COc1ccc(CCNC(=O)Cc2nn(C)c(=O)c3ccccc23)cc1OC,10,31%,24,2%,0%,1%
CC(C)Nc1nc(NC(C)C)nc(N(C)C(N)=O)n1,6,20%,22,1%,3%,-3%
c1ccc(-c2cc3ncc4c(n3n2)-c2ccccc2OC4)cc1,14,/,/,/,/,/
CCOc1cccc(C(=O)N(Cc2ccc(N(C)C)cc2)CC2CCCO2)c1 (stereo unspecified),4,/,/,/,/,/
CCCCO,68*,/,/,/,/,/
CCOC(=O)c1ccc(NC(=O)c2cc3c(=O)n(C)c4ccccc4c3n2C)cc1,8,/,/,/,/,/
Cc1sc2nc(SCCN(C)C)n(-c3ccccc3)c(=O)c2c1-c1ccc(F)cc1,-15,8%,-69*,-7%,0%,-5%
C=CCc1ccc(OCCCN2CCCC(C)C2)c(OC)c1 (stereo unspecified),-9,4%,-79*,1%,4%,-4%

# Screens deposited in PubChem BioAssay by National Center for Advancing Translational Sciences (NCATS).
